Compounds without any hit were thinned out: in the full panel of roughly 83,000, 20% have a hit.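 In brief: 96-well plates, 48 h treatment, single concentration, percent growth endpoint.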 Values without a mark were called inactive. Active and inactive are the calls of the source. The calls were made as follows: active = growth percent below 10; inactive = the rest.

Among the test systems are SK-MEL-2 melanoma; EKVX NSCLC; SN12C renal; UO-31 renal; TK-10 renal; ACHN renal; CAKI-1 renal; A498 renal; CCRF-CEM leukemia; MOLT-4 leukemia; RPMI-8226 leukemia; OVCAR-8 ovarian; OVCAR-5 ovarian; OVCAR-4 ovarian; SK-OV-3 ovarian; IGROV1 ovarian; OVCAR-3 ovarian; HS 578T breast; NCI/ADR-RES ovarian; SR leukemia.
Assay in all cases: NCI-60 one-dose screen, 48 h (100 = growth as untreated, 0 = no growth, -100 = all killed)
Holding throughout (details): 10 µM unless noted

Take `C/C(=N\NC(=O)Cn1c(-c2ccc(S(C)(=O)=O)cc2)nc2cc(Cl)ccc21)c1ccc(Cl)cc1`: the growth with SK-MEL-2 melanoma was 91.1%; with EKVX NSCLC, 76.6%; with SN12C renal it was 84%; with UO-31 renal, 62.7%; in the assay with TK-10 renal it was 101%; with ACHN renal, 85.8%. Moreover, the growth in the assay with CAKI-1 renal is 74%; with A498 renal, 89.8%; in the assay on CCRF-CEM leukemia, 76.2%; with MOLT-4 leukemia, 61.5%; in the assay with RPMI-8226 leukemia, 76.4%; in the assay with OVCAR-8 ovarian it was 79.5%. The growth in the assay on OVCAR-5 ovarian is 91.2%; with OVCAR-4 ovarian, 65.9%; in the assay with SK-OV-3 ovarian, 81.3%; in the assay on IGROV1 ovarian it was 70.6%; in the assay with OVCAR-3 ovarian, 79.7%; with HS 578T breast it was 80.7%. In addition, the growth in the assay with NCI/ADR-RES ovarian is 86.7%.
For the molecule `C[C@H]1[C@H](C)CC[C@]2(C(=O)N3CCN(C)CC3)CC[C@]3(C)C(=CC[C@@H]4[C@@]5(C)C/C(=C/c6cccnc6)C(=O)C(C)(C)[C@@H]5CC[C@]43C)[C@H]12`, the growth is -82.6% (active) in the assay with SK-MEL-2 melanoma; -81.5% (active) with EKVX NSCLC; -95.3% (active) in the assay on SN12C renal; -92.5% (active) with UO-31 renal; -97.4% (active) in the assay with TK-10 renal; -94.4% (active) with ACHN renal. Also, the growth in the assay with CAKI-1 renal is -42.5% (active); with A498 renal it was -83.2% (active); with CCRF-CEM leukemia, -51.7% (active); with MOLT-4 leukemia, -51.9% (active); in the assay with RPMI-8226 leukemia it was -59.3% (active); in the assay on OVCAR-8 ovarian, -76.2% (active). Besides, the growth was -77.8% (active) in the assay with OVCAR-5 ovarian; -24.9% (active) in the assay on OVCAR-4 ovarian; -89.5% (active) in the assay with SK-OV-3 ovarian; -69.2% (active) in the assay with IGROV1 ovarian; -93.2% (active) in the assay on OVCAR-3 ovarian; -30.7% (active) in the assay with HS 578T breast. Also, the growth with NCI/ADR-RES ovarian is -75.1% (active).
Turning to `CN1CCN(C2=C(Cl)C(=O)c3ccccc3C2=O)CC1`, the growth was 45.8% in the assay on SK-MEL-2 melanoma; 89.3% with EKVX NSCLC; 79.1% in the assay with SN12C renal; 75.4% in the assay with UO-31 renal; 93.5% with TK-10 renal; 82.9% in the assay with ACHN renal. The growth was 77% in the assay with CAKI-1 renal; 88.6% with A498 renal; 75.5% in the assay with CCRF-CEM leukemia; 79.7% in the assay on MOLT-4 leukemia; 24.3% in the assay with SR leukemia; 67.1% in the assay on OVCAR-8 ovarian. In addition, the growth with OVCAR-5 ovarian is 119%; in the assay on OVCAR-4 ovarian, 84%; in the assay on SK-OV-3 ovarian, 102%; in the assay with IGROV1 ovarian, 60.7%; in the assay on HS 578T breast, 27.8%; with NCI/ADR-RES ovarian it was 69.8%.
For `COc1c(C)cnc(CSc2nc(-c3ccc(C)cc3)cn2-c2ccc(Cl)cc2)c1C`, the growth with SK-MEL-2 melanoma was 83%; in the assay on EKVX NSCLC it was 92.1%; in the assay with SN12C renal, 94.4%; in the assay with UO-31 renal it was 63.2%; in the assay on TK-10 renal it was 101%; in the assay with ACHN renal, 98.9%. The growth in the assay with CAKI-1 renal was 91.1%; in the assay with A498 renal it was 93.9%; in the assay on CCRF-CEM leukemia it was 99.8%; in the assay with MOLT-4 leukemia, 73.5%; with RPMI-8226 leukemia, 89.9%; in the assay with OVCAR-8 ovarian, 98.5%. Further, the growth with OVCAR-5 ovarian was 97.5%; in the assay on OVCAR-4 ovarian, 90.2%; in the assay with SK-OV-3 ovarian, 91%; in the assay on IGROV1 ovarian it was 93.4%; in the assay on OVCAR-3 ovarian, 93.5%; in the assay with HS 578T breast, 105%. Also, the growth in the assay with NCI/ADR-RES ovarian was 95.5%.
`Cc1c(C(N)=O)sc2nc(C)n(/N=c3\scc(-c4ccccc4)n3Cc3ccccc3)c(=O)c12`: the growth in the assay with SK-MEL-2 melanoma was 10%; in the assay with EKVX NSCLC, -6.97% (active); in the assay with SN12C renal it was 47.7%; with UO-31 renal, 4.13% (active); with TK-10 renal it was 2.89% (active); in the assay with ACHN renal, 7.27% (active). Moreover, the growth with CAKI-1 renal is -40.6% (active); with A498 renal, 0.708% (active); in the assay on CCRF-CEM leukemia, -12.2% (active); in the assay on MOLT-4 leukemia, 12.1%; with RPMI-8226 leukemia it was -10.3% (active); in the assay on OVCAR-8 ovarian, 14.7%. Moreover, the growth in the assay with OVCAR-5 ovarian was 47.9%; in the assay on OVCAR-4 ovarian, 33.5%; in the assay on SK-OV-3 ovarian, 58.6%; in the assay with IGROV1 ovarian it was 10.9%; with OVCAR-3 ovarian, 4.32% (active); in the assay with HS 578T breast, -14.6% (active). The growth with NCI/ADR-RES ovarian is 18.9%.
For the molecule `CC1(C)C(=O)/C(=C\c2cccnc2)C[C@]2(C)[C@H]3CC=C4[C@@H]5C[C@@](C)(C(=O)O)CC[C@]5(C)CC[C@@]4(C)[C@]3(C)CC[C@@H]12`, the growth in the assay with SK-MEL-2 melanoma is 96.8%; with EKVX NSCLC, 95.8%; in the assay on SN12C renal it was 94.2%; in the assay on UO-31 renal it was 84.2%; in the assay on TK-10 renal, 101%; in the assay on ACHN renal, 95.8%. Also, the growth is 86.9% in the assay with CAKI-1 renal; 100% in the assay with A498 renal; 81.8% in the assay with CCRF-CEM leukemia; 87.2% in the assay with MOLT-4 leukemia; 71.5% in the assay with RPMI-8226 leukemia; 89.7% in the assay with OVCAR-8 ovarian. Besides, the growth with OVCAR-5 ovarian was 107%; with OVCAR-4 ovarian, 90.6%; in the assay with SK-OV-3 ovarian it was 94.9%; in the assay on IGROV1 ovarian it was 103%; in the assay with OVCAR-3 ovarian, 98.3%; in the assay on HS 578T breast, 99.2%. Further, in the assay with NCI/ADR-RES ovarian, the growth is 102%.
In the case of `O=C1N/C(=N/O)S/C1=C/c1cn(-c2ccccc2)nc1-c1ccccc1`, the growth in the assay with SK-MEL-2 melanoma is 100%; with EKVX NSCLC, 87.7%; in the assay with SN12C renal it was 96.1%; in the assay with UO-31 renal, 57.5%; with TK-10 renal, 108%; with ACHN renal, 100%. For the same molecule, the growth with CAKI-1 renal was 77.2%; with A498 renal it was 85.6%; in the assay on CCRF-CEM leukemia, 91.6%; with MOLT-4 leukemia, 91.9%; in the assay on RPMI-8226 leukemia, 98.8%; in the assay on OVCAR-8 ovarian it was 89.9%. For the same molecule, the growth with OVCAR-5 ovarian is 109%; with OVCAR-4 ovarian, 111%; in the assay on SK-OV-3 ovarian, 77.6%; in the assay on IGROV1 ovarian, 77.4%; in the assay on OVCAR-3 ovarian, 93%; in the assay on HS 578T breast, 83.1%. For the same molecule, the growth in the assay with NCI/ADR-RES ovarian is 99.8%.
Consider `CN1CCN(C(=O)[C@]23CCC(C)(C)C[C@@H]2C2=CC[C@@H]4[C@@]5(C)Cc6c([nH]c7ccccc67)C(C)(C)[C@@H]5CC[C@@]4(C)[C@]2(C)CC3)CC1`, for which the growth with SK-MEL-2 melanoma is 95.1%; with EKVX NSCLC, 77%; with SN12C renal, 88.1%; in the assay on UO-31 renal, 57.7%; in the assay with TK-10 renal, 92.4%; in the assay with ACHN renal it was 86.9%. Further, the growth is 55.2% in the assay on CAKI-1 renal; 96.5% in the assay on A498 renal; 71% with CCRF-CEM leukemia; 63% in the assay on MOLT-4 leukemia; 71.6% in the assay with RPMI-8226 leukemia; 79.6% in the assay with OVCAR-8 ovarian. The growth in the assay with OVCAR-5 ovarian was 79.8%; with OVCAR-4 ovarian, 72%; with SK-OV-3 ovarian it was 76.8%; with IGROV1 ovarian, 84.4%; in the assay with OVCAR-3 ovarian, 78.3%; in the assay on HS 578T breast, 73.2%. For the same molecule, the growth in the assay with NCI/ADR-RES ovarian is 89.9%.
In the case of `N#Cc1c(N)n2c(nc1=Nc1ccc([N+](=O)[O-])cc1)sc1cc(Cl)ccc12`, the growth with SK-MEL-2 melanoma is 99.4%; in the assay with EKVX NSCLC it was 84.3%; in the assay on SN12C renal it was 89.4%; in the assay with UO-31 renal it was 75.2%; in the assay on TK-10 renal, 148%; in the assay on ACHN renal, 90.7%. Moreover, the growth in the assay with CAKI-1 renal was 85.2%; in the assay on A498 renal, 102%; in the assay with CCRF-CEM leukemia it was 83.6%; in the assay on MOLT-4 leukemia, 93.4%; with RPMI-8226 leukemia it was 49.7%; with OVCAR-8 ovarian, 94.5%. Besides, the growth in the assay on OVCAR-5 ovarian was 101%; in the assay with OVCAR-4 ovarian, 86.1%; with SK-OV-3 ovarian it was 76.4%; in the assay with IGROV1 ovarian, 82.3%; in the assay with OVCAR-3 ovarian, 108%; in the assay on HS 578T breast it was 79%. The growth in the assay with NCI/ADR-RES ovarian is 95.2%.
For the molecule `O=C1/C(=C/c2ccc([N+](=O)[O-])cc2)COc2ccc(O)c(O)c21`, the growth in the assay on SK-MEL-2 melanoma was 85.5%; in the assay on EKVX NSCLC it was 41.3%; in the assay with SN12C renal, -47.3% (active); in the assay on UO-31 renal it was -98.6% (active); in the assay on TK-10 renal, -8.97% (active); with ACHN renal, -77.5% (active). Moreover, the growth in the assay on CAKI-1 renal was -53.1% (active); in the assay with A498 renal, 86.3%; in the assay on CCRF-CEM leukemia it was -2.51% (active); in the assay with MOLT-4 leukemia it was -1.02% (active); in the assay with SR leukemia, -1.74% (active); in the assay with OVCAR-8 ovarian it was 14.2%. Besides, the growth is -68.6% (active) in the assay with OVCAR-5 ovarian; 89.2% in the assay with SK-OV-3 ovarian; -40% (active) in the assay on IGROV1 ovarian; -88.2% (active) in the assay on OVCAR-3 ovarian; 4.58% (active) in the assay on HS 578T breast; 11.1% in the assay with NCI/ADR-RES ovarian.
For `O=C(CCc1nc(-c2cccc(Cl)c2)no1)Nc1ccccn1`, the growth with SK-MEL-2 melanoma was 105%; with EKVX NSCLC, 92.6%; in the assay on SN12C renal, 94.9%; with UO-31 renal it was 88.1%; with TK-10 renal it was 111%; in the assay on ACHN renal it was 101%. The growth is 89.4% with CAKI-1 renal; 92.5% in the assay with A498 renal; 95% in the assay on CCRF-CEM leukemia; 96.8% with MOLT-4 leukemia; 89.1% in the assay with SR leukemia; 106% in the assay with OVCAR-8 ovarian. For the same molecule, the growth in the assay with OVCAR-5 ovarian is 100%; with OVCAR-4 ovarian, 107%; with SK-OV-3 ovarian, 104%; in the assay with IGROV1 ovarian it was 90.4%; in the assay on OVCAR-3 ovarian it was 108%; in the assay with HS 578T breast, 93.8%. Moreover, in the assay on NCI/ADR-RES ovarian, the growth was 95%.
